Source: ChEMBL document CHEMBL3988442, “University of Dundee, Small-Polar-MMV Screening Library” (2021)
Out of some 69,000 compounds screened, about 1,000 (1.4%) showed an effect of 50% or more. What follows is part of a selection rich in strong results, with near analogues and random picks from the rest.

Tested on: Leishmania donovani
Test: Leishmania intramacrophage assay
Format: functional, organism-based
Design: scale not given: in the data most compounds retested in dose-response had high values

| Compound | Percent Effect (30.3 µM, […]) | Percent Effect (30 µM, 30.03 µM) |
| --- | --- | --- |
| Cc1nc(CN2CCc3ncnc(-c4ccsc4)c3CC2)cs1.O=C(O)C(F)(F)F | 54.86% |  |
| Cc1ccc2c(ccn2CC(=O)NC[C@@H]2CCCN3CCCC[C@H]23)c1 |  | 26.96% |
| CCN(CC)C(=O)c1ccn(COc2cc(C)cc(C)c2)n1 |  | 51.39% |
| O=C(Cc1nc(-c2ccncc2)n[nH]1)N1CCOCC1 | -34.22% |  |
| CN(C)CC1(O)CCCN(c2nc(-c3ccccc3)no2)CC1 (stereo not drawn) | 31.64% |  |
| Cc1cc(C)n(-c2cncc(N3CCC(C(=O)N(C)C)CC3)n2)n1 | -6.574% |  |
| Nc1cc(N2CCCC(COc3ccc(F)cc3)C2)nc(N)n1 (stereo not drawn) | -15.02% |  |
| CC(OCc1ccccc1)C(=O)NC1CCN(CC(N)=O)CC1 (stereo not drawn) | 21.11% |  |
| Cc1cc(C(=O)N2C[C@@H]3[C@@H](CN(C)CCc4ccccn4)[C@@H]3C2)c(C)o1 | -26.53% |  |
| CCc1nc2c(NCC3COc4ccccc4C3)ncnc2o1 (stereo not drawn) | 35.57% |  |
| Cc1ccc(C(=O)N2Cc3c(CN(C)C)nn(C)c3C2)cc1C.O=C(O)C(F)(F)F | 35.58% |  |
| CCCc1nnnn1Cc1cn2c(C)cccc2n1 | 19.02% |  |
| Cc1cnn(CC(=O)N2CCC(c3ccn4nccc4n3)CC2)c1 | -6.355% |  |
| O=C(O)C(F)(F)F.O=S(=O)(NC1CCC12CCN(CC1CCOCC1)CC2)c1ccccc1 (stereo not drawn) | 17.74% |  |
| COCCN(Cc1cccs1)c1nc(CCN)nc2ccccc12 | 70.83% |  |
| Cc1nc(COC(=O)c2cccc3c2OCCO3)cs1 | -13.85% |  |
| COc1ccc(CN2C[C@@H](CN(C)C)[C@@H](CO)C2)cc1CN1CCCC1 | 7.971% |  |
| COCC1c2c(cnn2C)CCN1C(=O)c1cc(C)on1.O=C(O)C(F)(F)F (stereo not drawn) | 13.09% |  |
| CCC(OC)C(=O)NCc1cc2n(n1)CCCN(C1CCCCC1)C2 (stereo not drawn) | 1.469% |  |
| CN(C)C[C@@H]1CN(Cc2ccccc2C#N)C[C@@H]1CO | -11.66% |  |
| Cc1noc(C)c1CN1CCC(NC(=O)OC(C)(C)C)CC1 | 3.614% |  |
| CC(=O)Nc1ccc(C(=O)N(C)Cc2ccc(F)cc2F)s1 | 41.29% |  |
| CN(C)CCn1cc(NC(=O)NC(C)(C)c2nccs2)cn1 | 7.741% |  |
| CCNC(=O)c1ccnc(N2CCCC(COc3ccccc3C)C2)c1 (stereo not drawn) | 33.05% |  |
| CCNC(=O)[C@@H]1C[C@H](N)CN1Cc1ccc(Sc2ccc(C)cc2)o1 | -2.33% |  |
| CCN(CC)C(=O)c1nnn(Cc2ccccc2)c1OC |  | -25.11% |
| CCCOc1cc(C)ccc1NC(=O)NCCNC(=O)C(C)C | -16.43% |  |

| Compound | Percent Effect (30.3 µM, […]) | Percent Effect (30 µM, 30.03 µM) |
| --- | --- | --- |
| CCn1c(N)nc2cc(C(=O)NCCc3ccncc3)cnc21 | 62.87% |  |
| CCc1nc2c(NCC3COc4c(cccc4OC)C3)ncnc2o1 (stereo not drawn) | 45.88% |  |
| COc1ccc(C)cc1Nc1nc2c(C)nn(C)c2c(=O)n1C | 54.75% |  |
| CN(C)CC1(O)CCCN(c2noc(-c3ccccc3)n2)CC1 (stereo not drawn) | 2.473% |  |
| Clc1ccc2nc(N3CCC(NCCCC4CCOC4)CC3)sc2c1 (stereo not drawn) | 61.31% |  |
| COc1ccc(CC(=O)N2CCC(c3n[nH]c(C4CC4)n3)CC2)cc1 | 20.62% |  |
| CC1c2ncc(COCC3CC3)n2CCN1C.O=C(O)C(F)(F)F (stereo not drawn) | 11.79% |  |
| COc1ccc([C@@H]2C[C@H](NC(C)=O)C[C@H](CCc3ccccc3)O2)cn1 | 22.12% |  |
| O=C(c1cc(-c2cn[nH]c2)nc2cc(F)ccc12)N1CCS(=O)(=O)CC1 | 4.667% |  |
| CC(=O)Nc1nc(C(=O)N2CCCC2c2noc(C(C)C)n2)cs1 (stereo not drawn) | -12.95% |  |
| CNc1cc(CNC(=O)c2ccccc2)nc(-c2ccncc2)n1 |  | 35.29% |
| O=C(Nc1cc(C(F)(F)F)c[nH]c1=O)C1CCNCC1 | 29.22% |  |
| Cc1ccc(CN2CCCC23CCN(S(=O)(=O)c2ccccc2)C3)o1 (stereo not drawn) |  | 49.3% |
| O=C1CCCN1CCCN1CCCCC1Cn1cncn1 (stereo not drawn) | 26.96% |  |
| CCOc1ccc(C(C)Nc2ncnc3c2CCNC3)cc1OCC (stereo not drawn) | 19.33% |  |
| Cc1c(-c2cc(C(F)(F)F)nc(N3CCC(N)CC3)n2)cnn1C | 81.41% |  |
| Cc1cccc(-n2cc(CNc3ncnc4c3CCNCC4)cn2)c1 | 61.6% |  |
| Cc1csc(CCNC(=O)N2CCC(NC(=O)OC(C)(C)C)CC2)n1 | -5.066% |  |
| CC(C)N1CCC(NC(=O)c2cn(-c3ccc(F)cc3)nn2)C1 (stereo not drawn) | -11.91% |  |
| Cc1cccc(OCC2CCCN(C(=O)CN(C)C3CCNCC3)C2)c1 (stereo not drawn) | 48.81% |  |
| COc1ccc(CN2C[C@@H](CN(C)C)[C@@H](CO)C2)c(Cl)c1OC | 52.59% |  |
| O=C(O)C(F)(F)F.O=C(c1ccccc1)N1CCC[C@]2(C[C@@H](Oc3ncccc3F)CO2)C1 | -17.71% |  |
| CCO[C@@H]1CO[C@@]2(CCN(Cc3ccc4c(c3)OCO4)C2)C1.O=C(O)C(F)(F)F | 22.42% |  |
| COc1ccccc1N1CC(NC(=O)Cn2cc(C)nn2)CC1=O (stereo not drawn) | 4.572% |  |
| CC(C)CN1C[C@H]2N(c3ncccn3)CCC[C@@]2(C(=O)NCC2CC2)C1 | 11.67% |  |
| Cc1noc(C)c1CN1CCOCC12CCN(c1ncccn1)CC2.O=C(O)C(F)(F)F | 49.21% |  |
